HCV inh = inhibitors of hepatitis C virus infection. 340,000 compounds, 3.4% hits. Huh7.5.1 HCVcc-Cre infection, luciferase reporter, 44 h. Potency, µM (doses to about 41.8 µM), inactives show at the top dose activity change, negative = inhibition, most hits filed as inhibitors. AID 651820; active means well fitted inhibition curve with a large enough effect; inconclusive means small, poorly fitted or top-dose-only effect, or another doubt; inactive means no such curve, though single readings can be large or run the other way; further: potency means the concentration at half of the fitted maximal effect
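Whole-lifecycle infectious HCVcc-Cre system; cells 1,000/well, compound then virus (~0.5 moi) added 4 h after plating, 44 h culture. Luciferase read 15 sec following 15 min substrate incubation, room temp.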
MARV entry inh = inhibitors of Marburg virus binding or cell entry. Marburg virus pseudotyped entry inhibition, cell reporter. Potency, µM (series often up to 37.8 µM), inactives show top-dose activity change, negative = inhibition, most hits filed as inhibitors. 300,000 compounds, 1.8% hits. AID 540276; calls by dose curve; tested in HEK293 cells; further: potency means the concentration at half of the fitted maximal effect
HCMV antiviral = blocks human cytomegalovirus replication. activity change, negative = inhibition, % at 57.5 µM. HFF cells, HCMV-luciferase reporter, 72 h; stronger effect = lower value. 410,000 compounds, 4.5% hits; in the data active means activity change below about -60%; inconclusive means no clear call, values can overlap the other calls; inactive means above about -39%
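Steps: HFFs plated, 16 h 37C; compounds added; HCMV-luciferase added to MOI 1 PFU/cell; 72 h 37C; OneGlo reagent, 5 min room temperature; luminescence read, normalized to controls.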
FMDV antiviral = blocks foot and mouth disease virus; 410,000 compounds, 1.2% hits; Potency, µM (series often up to 57.9 µM), without a hit: at the highest dose activity change, negative = inhibition, usual class: inhibitors; FMDV antiviral cell-based qHTS; AID 1159524; calls by dose curve; tested in HEK293T cells; further: read-out not given here; potency means the concentration at half of the fitted maximal effect; nearly all actives have a fitted effect of over 45% in size
LASV entry inh = blocks Lassa virus binding to or entry into cells | Lassa virus pseudotype entry inhibition, cell reporter | Potency, µM (doses to about 37.9 µM), for inactives: at the top dose activity change, negative = inhibition, usual class: inhibitors | 300,000 compounds, 1.2% hits | AID 540256; calls by dose curve; tested in HEK293 cells; further: potency means the concentration at half of the fitted maximal effect; nearly all actives have a fitted effect of over 50% in size
Numbers without * were called inactive; [ ] = another dose, or the depositor's remark. In the library only some 7.9% were active in any assay of this set; here they are far more common. On the % scale 0 is the no-effect control and ±100 the full control effect.

Screening CC1CCCN(C(=O)Cn2nnc(-c3ccccc3F)n2)C1 (centres undefined) returned HCV inh -0.3%, HCMV antiviral 45.0 and FMDV antiviral 71.8%.
CCSc1nnc2c(n1)OC(c1sccc1C)N(C(C)=O)c1ccccc1-2 (centres undefined) was read as MARV entry inh 0.4%[46.1 µM], HCMV antiviral -60.1*, FMDV antiviral -15.6% and LASV entry inh -14.2%[46.1 µM].
Screening COc1cc(/C=C/C(=O)c2ccc(C)c([N+](=O)[O-])c2)cc(OC)c1O returned HCV inh inconclusive, MARV entry inh inconclusive, HCMV antiviral -16.6, FMDV antiviral 14.1µM* and LASV entry inh -26.5%.
CC(C)C(=O)Nc1nnc2n1CCS2 was read as HCMV antiviral 4.9, FMDV antiviral -0.8% and LASV entry inh -1.0%[46.1 µM].
`Nc1ccccc1C=C1Cc2ccccc2C1=O` gave HCV inh -23.0%, MARV entry inh 7.94µM*, HCMV antiviral 5.0, FMDV antiviral -47.7% and LASV entry inh inconclusive.
`CC(C)c1ccc(CN(C(=O)C2COc3ccccc3O2)C2CCS(=O)(=O)C2)cc1` (centres undefined) gave HCV inh 19.5%, MARV entry inh inconclusive, HCMV antiviral -93.7*, FMDV antiviral -25.6% and LASV entry inh -15.6%.
Screening Nc1ccc(N2CCCC2)c(S(=O)(=O)Nc2cccc(C(F)(F)F)c2)c1 returned HCV inh inconclusive, MARV entry inh -21.7%, HCMV antiviral -68.8*, FMDV antiviral 21.7% and LASV entry inh -1.5%.
For Cc1ccc2occ(/C=N/NC(=O)c3ccccc3O)c(=O)c2c1 the results were HCV inh inconclusive, HCMV antiviral -83.5* and FMDV antiviral 9.9%.
O=C(COc1ccc2ccc(=O)oc2c1)NC1CCN(Cc2ccccc2)CC1 was read as HCV inh 0.7%, MARV entry inh -2.5%[46.1 µM], HCMV antiviral 0.0, FMDV antiviral -18.8% and LASV entry inh 1.5%[46.1 µM].
`O=C(N/N=C/c1ccc(Cl)cc1)c1n[nH]c2c1CCCC2` gave HCV inh -11.1%, MARV entry inh inconclusive, HCMV antiviral -90.6*, FMDV antiviral 66.4% and LASV entry inh inconclusive.
For COc1ccc(-c2nn[nH]n2)cc1OC the results were HCV inh 13.1%, MARV entry inh 18.8%, HCMV antiviral -21.8, FMDV antiviral -15.2% and LASV entry inh 2.8%.
`Cc1ccc(SCCC(=O)N/N=C/c2ccccc2O)cc1` gave HCV inh inconclusive, MARV entry inh inconclusive, HCMV antiviral -84.8*, FMDV antiviral 3.6% and LASV entry inh inconclusive.
`O=C(N/N=C/c1ccc([N+](=O)[O-])o1)c1cc(-c2ccc(-c3ccccc3)cc2)nc2ccccc12` gave HCV inh -52.3%, MARV entry inh inconclusive, HCMV antiviral -98.7*, FMDV antiviral inconclusive and LASV entry inh inconclusive.
`CCCn1c(NCc2ccccc2NS(=O)(=O)c2ccc(C)cc2)nc2ccccc21` gave HCV inh inconclusive, MARV entry inh 6.31µM*, HCMV antiviral -25.7, FMDV antiviral 15.2% and LASV entry inh inconclusive.
`CCC(=O)Nc1ccc2nc(SCCOc3ccc(C)cc3OC)sc2c1` gave MARV entry inh inconclusive, HCMV antiviral -21.1, FMDV antiviral -20.3% and LASV entry inh -8.7%[46.1 µM].
For CC(C)(O)C(=O)NNC(=S)Nc1ccc(F)c(Cl)c1 the results were HCV inh 0.6%, MARV entry inh -12.8%[46.1 µM], HCMV antiviral -20.5, FMDV antiviral 0.5% and LASV entry inh 8.9%.
COc1cc(CCC(C)=O)ccc1OC(=O)c1c(F)cccc1Cl was read as HCV inh 11.2µM*, MARV entry inh inconclusive, HCMV antiviral 11.8, FMDV antiviral 44.0% and LASV entry inh inconclusive.
Screening CCCCCNC(=O)c1ccc(NS(=O)(=O)c2ccc3[nH]c(=O)[nH]c3c2)cc1 returned HCV inh 2.8%, MARV entry inh 16.5%, HCMV antiviral -95.0*, FMDV antiviral -9.0% and LASV entry inh -19.3%.
COc1ccc(C(=O)/C=C/c2ccsc2)cc1CSCC(=O)O was read as HCV inh 28.6%, MARV entry inh -13.5%, HCMV antiviral -38.9, FMDV antiviral inconclusive and LASV entry inh -13.8%.
Screening Cc1ccc(-c2noc(C3CCCN(C(=O)c4ccc(F)cc4F)C3)n2)cc1 (centres undefined) returned HCV inh inconclusive, MARV entry inh 1.2%, HCMV antiviral -36.7, FMDV antiviral -29.0% and LASV entry inh inconclusive.
Screening O=C(Nc1ccc(Cl)cc1Cl)C1=Cc2ccccc2OC1 returned HCV inh -3.6%, MARV entry inh inconclusive, HCMV antiviral 68.8, FMDV antiviral -32.4% and LASV entry inh 12.6µM*.
O=C1CC(C(=O)Nc2ccc(F)cc2)n2cnnc2N1 (centres undefined) was read as HCV inh inconclusive, MARV entry inh 4.0%[46.1 µM], HCMV antiviral -71.2*, FMDV antiviral -7.5% and LASV entry inh -9.5%.
For O=C(CCl)N=c1sccn1Cc1ccccc1Cl the results were HCV inh 0.562µM*, MARV entry inh inconclusive, HCMV antiviral -91.1*, FMDV antiviral inconclusive and LASV entry inh inconclusive.
O=[N+]([O-])c1cc(CN2CCCC2)c2cccnc2c1O was read as HCV inh 10.9%, MARV entry inh -8.6%, FMDV antiviral -1.4% and LASV entry inh -1.5%.
For CN1CCN(Cc2nc3ccccc3c(=O)n2Cc2nc(-c3ccc4ccccc4c3)cs2)CC1 the results were HCV inh 11.2µM*, MARV entry inh inconclusive, HCMV antiviral -76.3*, FMDV antiviral inconclusive and LASV entry inh inconclusive.
`COC(=O)CCC(=O)NN1C(=O)c2ccccc2C1=O` gave HCV inh -2.1%, HCMV antiviral -68.2* and FMDV antiviral -23.6%.
For Cc1ncc2c(c1CNS(=O)(=O)N(C)C)CCN(C(=O)c1[nH]c3ccc(Cl)cc3c1C)C2 the results were FMDV antiviral -20.7%.
`O=C(c1ccc(OC2CCN(CCc3ccccc3)CC2)cc1)N1CCCC(CCCO)C1` (centres undefined) gave HCV inh 1.9%, HCMV antiviral -14.5 and FMDV antiviral -16.5%.
COc1ccccc1NC(=O)c1ccc(S(=O)(=O)N2CCCC2)cc1 was read as HCV inh -12.4%, HCMV antiviral 24.5 and FMDV antiviral -16.6%.
`CCOC(=O)Cc1nnc(NC(=O)c2ccccc2OCC)s1` gave HCV inh inconclusive, MARV entry inh -3.9%, HCMV antiviral -3.0, FMDV antiviral -9.4% and LASV entry inh 2.2%.

Screening data: PubChem, National Center for Advancing Translational Sciences (NCATS)
